High-throughput results from PubChem.
Only some compounds are listed: those with a hit (about 19% of all), similar ones and a draw of the others.
TDP1 cell CPT = qHTS for Inhibitors of human tyrosyl-DNA phosphodiesterase 1 (TDP1): qHTS in cells in presence of CPT | chicken DT40 Tdp1-/-;hTDP1 cells + 20 nM CPT, ATP luminescence, 48 h | Potency, µM (titrated, usually from 46.2 µM), without a hit: top-dose activity change, negative = growth inhibition, hits mostly inhibitors | 420,000 tested, 12% active | AID 686979, 2013; further: nearly all actives have a fitted effect of over 55% in size
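Cell growth measured by CellTiter-Glo luminescence after a minimum 48 h, 37 C compound exposure with 20 nM CPT in Tdp1-knockout DT40 cells stably expressing hTDP1, seeded 400/well; qHTS titration format.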
KB-3-1 cytotox = qHTS assay for MDR1-selective chemotherapeutics: Primary screen using the parental adenocarcinoma cell KB-3-1 | AID 1347075, 2019 | KB-3-1 viability, CellTiter-Glo ATP luminescence, 72 h | Potency, µM (top dose mostly 46.1 µM), actives largely listed as cytotoxic | 400,000 tested, 1.4% active; further: nearly all actives have a fitted effect of over 60% in size
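Parental KB-3-1 adenocarcinoma cells in phenol-red-free DMEM with 10% FBS were pin-treated with compounds at several concentrations, incubated 72 h at 37 °C, and viability read by CellTiter-Glo luminescence; concentration-effect curves were fitted after normalization.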
TDP1 cell noCPT = qHTS for Inhibitors of human tyrosyl-DNA phosphodiesterase 1 (TDP1): qHTS in cells in absence of CPT; DT40 Tdp1-/- hTDP1 cells, no CPT, ATP luminescence, 48 h; Potency, µM (highest dose often 46.2 µM), for inactives: top-dose activity change, negative = growth inhibition, hits mostly inhibitors; 420,000 tested, 15% active; AID 686978, 2013; further: nearly all actives have a fitted effect of over 55% in size
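A cellular qHTS used chicken DT40 cells lacking endogenous Tdp1 but carrying stably transfected human TDP1. Compounds were applied without camptothecin, and cell growth kinetics were judged by ATP-dependent luminescence after ≥48 hr.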
HT1080 IDH1KD tx = qHTS for induction of synthetic lethality in tumor cells producing 2HG: qHTS for the HT-1080-IDH1KD cell line; HT-1080 IDH1 knockdown viability, ATP luminescence, 48 h; Potency, µM (doses to about 46.1 µM), for the others: top-dose activity, negative = toxicity, actives largely listed as cytotoxic; 360,000 tested, 2% active;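 further: 0% = DMSO wells and -100% = cell-free medium wells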
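Knockdown cells (IDH1KD HT-1080) received compounds 2 h after plating at 750 cells/well and were kept 48 h at 37 °C in 5% FBS RPMI. A CellTiter-Glo luminescence read gave % activity for curve fitting.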
KB-V1 MDR tox = qHTS assay for MDR1-selective chemotherapeutics: Primary screen using the drug-selected MDR subline cells KB-V1; KB-V1 MDR cells viability, CellTiter-Glo, 72 h; Potency, µM (top dose mostly 46.1 µM), hits mostly cytotoxic; 400,000 tested, 3.4% active; AID 1347076, 2019; further: nearly all actives have a fitted effect of over 60% in size
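Potencies derive from concentration-effect curves fitted to normalized luminescence (CellTiter-Glo) of KB-V1 cells treated for 72 h at 37 degrees C in phenol-red-free DMEM containing 10% FBS.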
HT1080NT lethal = qHTS for induction of synthetic lethality in tumor cells producing 2HG: qHTS for the HT-1080-NT fibrosarcoma cell line; HT-1080-NT fibrosarcoma viability, CellTiter-Glo ATP luminescence, 48 h; Potency, µM (titrated, usually from 46.1 µM), for the others: at the highest dose activity, negative = less viability, hits mostly cytotoxic; 360,000 tested, 1.6% active;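 further: NT is the 2HG producing partner of a matched IDH1 knockdown line; 0% = DMSO-treated cells and -100% = media-only wells without cells; nearly all actives have a fitted effect of over 55% in size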
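Viability by CellTiter-Glo luminescence after 48 h compound exposure at 37C of HT-1080-NT cells (750/well, RPMI, 5% FBS). % activity scaled between DMSO wells and medium-only wells, then curve-fitted and categorized by curve class.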
* hit, by the source's call; i = inactive; u = inconclusive; x = not tested or not shown. The call rests on the fitted dose curve; in most records, active means well fitted curve in the direction sought with a large enough effect; inconclusive means small, poorly fitted or top-dose-only effect, or another doubt; inactive means no such curve, though single readings can be large; an effect the other way counts as inactive or inconclusive. Unless noted, on the % scale 0 is the no-effect control and ±100 the full control effect; potency means the concentration at half of the fitted maximal effect.

SMILES	TDP1 cell CPT	KB-3-1 cytotox	TDP1 cell noCPT	HT1080 IDH1KD tx	KB-V1 MDR tox	HT1080NT lethal
Cc1cc(NC(=O)Nc2csc3c2CCCC3)ccc1Br	8.2µM*	u	9.2µM*	x	u	x
CC1CCCC(NC(=O)CC2Nc3ccccc3NC2=O)C1C (configuration not stated)	u	i	-7%	0%	16µM*	-3%
COc1ccccc1CNC(=O)c1cn(C)c2ccc(S(=O)(=O)N(C)C3CCCCC3)cc2c1=O	u	i	u	x	i	x
CCOC(=O)CSc1nc2ccccc2c(=O)n1CCN1CCOCC1	-16%	i	-7%	1%	13µM*	6%
COCCN(C(=O)c1cc2c(s1)CCCCC2)c1c(N)n(Cc2ccccc2)c(=O)[nH]c1=O	7%	i	-17%	-25%	i	2%
COc1cccc(NS(=O)(=O)c2ccc3c(c2)C2C=CCC2C(c2ccc(C(=O)O)cc2)N3)c1 (configuration not stated)	-9%	i	-11%	5%	i	6%
CCOC(=O)Nc1cc(=O)c2ccccc2o1	8.2µM*	u	13µM*	u	u	8.9µM*
CCOC(=O)/C=C/C(=O)Nc1ccc(Oc2ccccc2)cc1	u	i	u	16µM*	i	7.3µM*
CCOc1cc(OCC)cc(C(=O)Nc2cccc(-c3nc4ccccc4[nH]3)c2)c1	10µM*	i	6.5µM*	x	u	x
COc1ccc(C(=O)Nc2nc(OCC(F)(F)F)cnc2/C=C\c2ccccc2)c(OC)c1	21µM*	i	u	29%	i	20%
CCn1c(SCC(=O)Nc2ccc(C(C)=O)cc2)nc2nc3c(cc2c1=O)COC(C)(C)C3	0%	i	-1%	-2%	i	-2%
Cc1ccc(Cc2cnc(NC(=O)c3ccco3)s2)cc1	-85%	i	u	-5%	18µM*	-15%
O=C(Nc1nnc(COc2ccc(Cl)cc2)s1)c1ccco1	29µM*	i	u	3%	i	4%
O=C(COC(=O)COc1ccccc1)Nc1cccc([N+](=O)[O-])c1	-6%	i	-12%	0%	i	-2%
O=C(C1COc2ccccc2O1)N1CCN(c2nc3ccccc3s2)CC1 (configuration not stated)	u	i	u	15%	u	1%
CCC(=O)N1CCc2cc(Br)cc(S(=O)(=O)NCc3cccc(OC)c3)c21	-1%	i	-24%	x	i	x
COc1ccnc(Oc2ccccc2)c1C#N	-10%	i	-9%	-4%	i	9%
CC(C)C(C)NC(=O)COn1nnc2ccc(S(=O)(=O)N3CCOCC3)cc21 (configuration not stated)	-2%	i	-14%	0%	i	4%
Cc1nc(NS(=O)(=O)c2ccc(Cl)s2)c2c3c(sc2n1)CCCC3	u	u	u	u	12µM*	u
CC1(C)CC(=O)C=C(c2ccc(-c3cnc4ccccc4c3)cc2)C1=O	u	i	23µM*	7%	i	2%
CCS(=O)(=O)N1CCN(c2ccc(C(=O)NC3C4CC5CC(C4)CC3C5)cc2[N+](=O)[O-])CC1 (configuration not stated)	8.2µM*	i	8.2µM*	9%	i	12%
CCOC(=O)C1CCN(c2nc3ccccc3nc2C(C#N)C(=O)OCCOC)CC1 (configuration not stated)	u	i	u	16%	i	11%
CCOc1ccc2c(c1)c1nnc(SCC(=O)N3CCCCC3C)nc1n2C (configuration not stated)	23µM*	i	23µM*	3%	i	1%
COc1ccc2nc(-c3cccc(N)c3)[nH]c2c1	u	i	23µM*	-8%	i	-17%
COc1ccccc1-c1c(-c2ccc(O)cc2O)n[nH]c1C(F)(F)F	5.8µM*	i	2.3µM*	-20%	i	-5%
SMILES	TDP1 cell CPT	KB-3-1 cytotox	TDP1 cell noCPT	HT1080 IDH1KD tx	KB-V1 MDR tox	HT1080NT lethal
O=C(NCC(c1ccco1)N1CCc2ccccc21)c1ccc([N+](=O)[O-])cc1 (configuration not stated)	-13%	i	-22%	-20%	u	-6%
CCOC(=O)N1CCc2c(sc3c2c(=O)n(Cc2ccccc2)c(=O)n3Cc2ccc(C)cc2)C1	u	i	u	11%	i	2%
COC(=O)c1ccc2c(=O)n(CCCCCC(=O)N3CCN(c4ccccc4)CC3)c(=O)[nH]c2c1	18µM*	u	10µM*	-7%	u	4%
CCN(C[C@H]1N[C@@](Cc2ccccc2)(C(=O)OC)[C@H]2C(=O)N(Cc3ccccc3)C(=O)[C@@H]12)C(=O)Nc1ccc(F)cc1	u	u	16µM*	-15%	i	0%
CC1(C)S[C@@H]2C(C(=O)O)NC(=O)N2C1C(=O)O (some centres not stated)	2%	i	-6%	x	i	x
Fc1ccc(N/N=C/c2cccnc2)c(F)c1	-18%	i	6%	15µM*	i	u
COc1cc(C=CC(=O)N2CCN(CC(=O)N3CCCC3)CC2)cc(OC)c1OC	12%	i	-26%	12%	i	-2%
CC(=O)Nc1cc(-c2cccnc2)cn2c(-c3cccc(C(F)(F)F)c3)cnc12	18µM*	i	u	-9%	i	-20%
COc1cnc(-c2ccccn2)nc1Sc1ccc(Cl)cc1	1.3µM*	u	1.5µM*	-2%	u	4%
CC(C)CC(NC(=O)C1CCC(C)CC1)C(=O)NCc1cccnc1 (configuration not stated)	3%	i	-21%	0%	18µM*	4%
CN(C)C(=S)Nc1nc2ccccc2s1	3.7µM*	u	2.6µM*	-9%	i	-6%
CC1CCCCN1CC(O)COCc1ccccc1 (configuration not stated)	-5%	i	-4%	3%	u	18%
COc1ccc(OCc2nc3ccccc3n2C(C)C)cc1	-4%	i	u	u	u	-7%
CCCCC[C@H](C)N1C[C@@H](COCc2ccccc2)Oc2cc(N3CC[C@H](O)C3)ccc2S1(=O)=O	u	i	u	u	u	u
